High-throughput results as filed in PubChem BioAssay.
The entries come from a sample that favours hits as a whole.
HIV RNase H inh-1: inhibitors of HIV-1 reverse transcriptase RNase H; P04585; RT-RNase H RNA/DNA duplex cleavage, fluorescence; inhibition, % at 10 µM; 65,000 compounds, 1.9% hits; AID 565; in the data active = inhibition above about 50%
RmlC RmlD mix: mixture blocks RmlC and RmlD coupled enzyme activity | RmlC/RmlD coupled enzyme inhibition, 384-well mixture HTS | inhibition, % at 5.5 µM | 110,000 compounds, 0.39% hits; in the data active = inhibition above about 30%, passing the limit was not always enough; inconclusive = no clear call, values can overlap the other calls
HIV RNase H inh-2: confirmation of HIV-1 reverse transcriptase RNase H inhibitors | AID 651 | shares compounds with HIV RNase H inh-1 | inhibition, % at 10 µM | Recombinant RT RNase H, fluorescent RNA/DNA duplex cleavage | 1,000 compounds, 39% hits; in the data active = inhibition above about 48%; inconclusive = no clear call, values can overlap the other calls
A number is an active result; n = inactive; u = inconclusive; x = no result given.

SMILES	HIV RNase H inh-1	RmlC RmlD mix	HIV RNase H inh-2
CC1CC(C)CN(C(=O)c2ccc3c(=O)n(Cc4ccc5c(c4)OCO5)c(=S)[nH]c3c2)C1 (stereo unspecified)	x	n	x
c1ccc2c(c1)nnn2Cc1nnc2sc(-c3ccc4c(c3)OCCO4)nn12	91	n	52
CCOC(=O)c1c(C)n(C)c2ccc(OC(=O)c3ccco3)cc12	x	n	x
CCC(C)n1c(C)nc2c(c1=O)c1nc3ccccc3nc1n2CCC1=CCCCC1 (stereo unspecified)	x	n	x
O=C(c1ccco1)N1CCN(C(=O)c2cc(-c3ccccc3)nc3ccccc23)CC1	x	n	x
NC(=O)C1CCCN(S(=O)(=O)c2ccc(Br)cc2)C1 (stereo unspecified)	n	n	x
COc1ccc(Cn2nnnc2C(c2cc3cccc(C)c3[nH]c2=O)N2CCOCC2)cc1 (stereo unspecified)	54	n	n
CCOC(=O)c1[nH]c2ccc(OC)cc2c1NC(=O)CN1CCC2(CC1)OCCO2	74	n	n
CC1(C)Cc2c(c(N3CCOCC3)nc3sc(C(=O)N4CCCCC4)c(N)c23)CO1	72	n	n
CCC1(CC)C(=O)N(C)C(=O)NC1=Nc1ccc(OC)cc1	x	n	x
CC1=CC2=NC(=O)CC(C)(C(=O)N(CC(=O)NC(C)(C)C)C3CCCC3)N2C=C1 (stereo unspecified)	n	n	x
CCSc1nnc(NC(=O)C2Cc3ccccc3CN2C(=O)c2ccco2)s1 (stereo unspecified)	53	n	u
CCc1ccc(OCC(=O)Nc2ccc(-c3nc4ccccc4o3)c(O)c2)cc1	68	n	u
CCOC(=O)N1CCN(C(=O)C(NS(=O)(=O)c2cccc3nsnc23)c2ccccc2)CC1 (stereo unspecified)	n	n	x
CNS(=O)(=O)c1cnccc1N1CCN(c2cccc(C(F)(F)F)c2)CC1	x	n	x
CCOc1ccccc1-c1nn2c(Cc3ccccc3)nnc2s1	n	n	x
CC(C)c1nc(=S)c2ccccc2[nH]1	n	n	x
Cc1cc(NC(=O)c2cc(C)on2)n(-c2ccccc2)n1	75	x	n
CSc1ccc(C2C(C#N)=C(N)Oc3c2ccc(=O)c2c(C)oc(C)c32)cc1 (stereo unspecified)	61	n	67
O=C1C=Cc2ccccc2C1=O	95	n	67
c1csc(-c2nn3c(Cn4nnc5ccccc54)nnc3s2)c1	n	n	x
Cc1cccc(Cn2c(SCC(=O)Nc3ccccc3)nc3c2c(=O)[nH]c(=O)n3C)c1	n	n	x
COc1ccccc1-n1c(CNC(=O)c2ccco2)nnc1SCC(=O)Nc1ccc(F)cc1	n	n	x
COc1ccccc1NC(=O)C1=C(C)NC(SCC(=O)c2ccc(C)cc2)=C(C#N)C1c1ccco1 (stereo unspecified)	59	x	n
O=C(NC(C(=O)c1ccccc1)n1c(=O)cc[nH]c1=S)c1ccccc1 (stereo unspecified)	x	n	x
SMILES	HIV RNase H inh-1	RmlC RmlD mix	HIV RNase H inh-2
CC1CCN(S(=O)(=O)c2ccc(NC(=O)Cn3nnc(-c4ccccc4)n3)cc2)CC1	70	n	68
CC(C)(C)c1ccc(/C([O-])=C(/C(=S)NCc2ccco2)[n+]2ccccc2)cc1	x	n	x
Cc1oc2cc(OCC(=O)O)ccc2c(=O)c1Oc1ccccc1	n	n	x
Cc1cc(C)cc(NC(=O)NCc2nnc(SCc3ccccc3)n2C)c1	82	n	n
Cc1c(N(C)C)nc2ccccc2c1N	n	n	x
c1ccc(-c2cc(-c3nn4c(-c5ccco5)nnc4s3)c3ccccc3n2)cc1	75	n	n
CC(=O)N1CCN(c2cc(N3CCc4ccccc4C3)c(F)cc2[N+](=O)[O-])CC1	x	n	x
N#Cc1c(N2CCCCC2)nc(N)c2c(N)nc3c(c12)CC(c1ccccc1)O3 (stereo unspecified)	x	n	x
NC(=O)CC(NC(=O)Cc1ccc(Br)cc1)c1ccc(N2CCN(c3ccc(F)cc3)CC2)c([N+](=O)[O-])c1 (stereo unspecified)	x	n	x
CCOC(=O)c1cc(C(C)(C)C)oc1CNC(=O)c1c(C)oc2c1CCCC2	x	n	x
COc1ccc(Cc2nc(-c3ccc(-n4cccc4)cc3)no2)cc1OC	n	n	x
CN1C(C(=O)NCCc2cccs2)CC2Cn3c(nc4ccccc43)C21 (stereo unspecified)	x	n	x
Cc1cc(C)c(NC(=O)Cn2c(=O)n(Cc3ccco3)c(=O)c3ccccc32)c(C)c1	69	n	73
NCCCC[C@H]1CNC(=S)N1CCCCC1CCCCC1	x	n	x
Cc1c(C#N)c2ccccc2n1CC(=O)NC(C)c1ccccc1 (stereo unspecified)	x	n	x
O=C(Nc1nc(-c2ccco2)c(-c2ccco2)s1)C1CC(=O)N(c2ccc3c(c2)OCCO3)C1 (stereo unspecified)	74	n	n
Cc1ccc(-c2nnn(CC(=O)N3CCCCC3)n2)c(-n2cnnn2)c1	82	n	n
Cc1cc(OC(=O)c2ccco2)c2c3c(c(=O)oc2c1)CCCC3	x	n	x
Cc1noc(/C=C/N(C)C)c1S(=O)(=O)N1CCCC(C(=O)NC(C)c2ccccc2)C1 (stereo unspecified)	n	n	x
Cc1nc(N2CCN(c3ccccc3)CC2)[nH]c(=O)c1Cc1cccc2ccccc12	63	x	n
O=C1[C@H]2CCCC[C@H]2C(=O)N1CCCCN1CCN(c2nsc3ccccc23)CC1	x	n	x
CCN1C(=C2C(=O)c3ccccc3C2=O)C=Cc2ccccc21	n	n	x
Cn1ccnc1P(=S)(c1nccn1C)c1nccn1C	n	n	x
Cc1cc(C)cc(OCC(=O)Nc2nonc2NC(=O)COc2cc(C)cc(C)c2)c1	78	n	67
NC(=O)C1=C[C@@H](c2csc3ccccc23)C[C@@H](OCCCCO)O1	x	n	x
SMILES	HIV RNase H inh-1	RmlC RmlD mix	HIV RNase H inh-2
CCOC(=O)C1CCN(C(=O)c2cccnc2Cl)CC1	x	n	x
O=C(c1ccc2nc(-c3ccco3)c(-c3ccco3)nc2c1)N1CCC2(CC1)OCCO2	75	x	n
Cc1cc(-c2nn3c(-c4ccccc4)nnc3s2)c2ccccc2n1	82	n	63
CCOC(=O)c1sc(NC(C)=O)c(C(=O)OCC)c1C	n	n	x
COc1ccc(C(=O)NCC(=O)NCC2COc3ccccc3O2)cc1 (stereo unspecified)	x	n	x
NC(=O)c1c(N)sc2c1CCCCC2	73	n	n
Cc1cccc(-c2noc(CN(C(=O)C(c3ccccc3)c3ccccc3)C(C)C)n2)c1	x	n	x
Cc1ccc(-c2nnn(CC(=O)Nc3ccc4nn(-c5ccccc5)nc4c3)n2)o1	76	x	u
CCOC(=O)C(C(C)=O)c1c(Br)c(O)c(O)c2c(C(=O)c3ccc(C)cc3)coc12 (stereo unspecified)	95	n	63
NC(=O)c1c(NC(=O)CN2C(=O)CCC2=O)sc2c1CCCCC2	85	n	n
COc1ccc(C2/C=C\CN(Cc3ccc(N(C)C)cc3)CC(=O)N2Cc2ccc(F)cc2)cc1 (stereo unspecified)	x	n	x
NS(=O)(=O)c1ccc(NC(=O)c2ccccc2C(=O)N2CCCCC2)cc1	76	n	n
Cc1ccc(C2N(c3cccc(Cl)c3)C(=O)C3CCCN32)o1 (stereo unspecified)	n	n	x
CC(C)(CNc1ccc([N+](=O)[O-])cc1Cl)CNS(C)(=O)=O	x	n	x
COc1ccc(-c2nnc(SCc3cccc(C)c3)n2N)cc1	x	n	x
C/C=C/Cn1c(N2CCCCCC2)nc2c1c(=O)[nH]c(=O)n2C	87	x	n
Cc1cc(C(=O)CSc2nnc(-c3ccco3)o2)c(C)n1CC1COc2ccccc2O1 (stereo unspecified)	n	n	x
O=C1c2cccc3c(Cl)ccc(c23)C(=O)N1O	n	n	x
C=CCn1c(SCC(=O)c2ccccc2)nnc1-c1ccc2c(c1)OCO2	n	x	x
COc1ccccc1Oc1c(C)oc2c(CN3CCN(C)CC3)c(O)ccc2c1=O	n	x	x
